Results on 39 compounds are retold here after PubChem BioAssay (NCATS).

Results filed as inconclusive are left out. The source made the active and inactive calls. Unless noted, the call rests on the fitted dose curve; in most records, active means well fitted curve in either direction with a large enough effect (not every such curve was filed as active); inconclusive means small, poorly fitted or top-dose-only effect, or another doubt; inactive means flat fitted curve, though single readings scatter.

Sequence of 3',5'-cyclic-AMP phosphodiesterase 4B (Homo sapiens) (Q07343 whole entry, looked up): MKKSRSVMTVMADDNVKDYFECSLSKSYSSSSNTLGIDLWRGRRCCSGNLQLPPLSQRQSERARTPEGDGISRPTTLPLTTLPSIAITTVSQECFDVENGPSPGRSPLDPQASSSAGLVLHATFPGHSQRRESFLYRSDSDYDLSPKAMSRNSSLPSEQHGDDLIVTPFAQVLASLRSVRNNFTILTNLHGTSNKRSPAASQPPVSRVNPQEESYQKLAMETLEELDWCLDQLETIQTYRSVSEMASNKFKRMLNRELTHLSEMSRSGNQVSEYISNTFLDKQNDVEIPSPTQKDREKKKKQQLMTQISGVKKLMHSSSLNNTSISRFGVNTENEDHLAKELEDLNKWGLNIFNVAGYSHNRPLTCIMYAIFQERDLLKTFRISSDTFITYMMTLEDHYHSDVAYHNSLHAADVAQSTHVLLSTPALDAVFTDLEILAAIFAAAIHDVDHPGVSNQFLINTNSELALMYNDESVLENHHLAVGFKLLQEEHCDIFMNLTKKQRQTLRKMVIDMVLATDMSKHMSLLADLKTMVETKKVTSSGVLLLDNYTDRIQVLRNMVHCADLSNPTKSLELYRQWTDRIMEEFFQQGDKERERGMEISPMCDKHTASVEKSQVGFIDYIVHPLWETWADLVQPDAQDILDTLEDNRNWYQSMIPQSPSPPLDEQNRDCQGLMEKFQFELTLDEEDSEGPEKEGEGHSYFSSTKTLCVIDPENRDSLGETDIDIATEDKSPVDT

In the first assay the target is Mitogen-activated protein kinase 10 (Mus musculus) (UniProt Q61831). Kind of assay: JNK3 AlphaScreen Assay (AID 530).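 Further: kinase came from lysate of stimulated human HepG2 cells.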 The settings on record: JNK3 lysate, c-Jun phosphorylation; series mostly up to 57.1 µM. The procedure, abridged: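 Biotinylated GST-cJun(1-79) served as substrate for JNK3 in HepG2 lysates stimulated with IL-1beta and TNF-alpha. ATP was 10 uM final, pH 7.6. Ser73 phosphorylation was quantified by AlphaScreen (680 nm excitation).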
On to `CCCn1c(C)nc2c(NCCCN(C)C)nc(C)nc21`, for which the outcome was inactive.

Turning to `CCCn1c(C)nc2c(NCCO)nc(C)nc21`, the compound was called inactive.

`CC(Cc1ccccc1)C(=O)Nc1ccccc1` (stereo unspecified): the compound was classed as inactive.

With `COCCNC(=O)[C@@]1(Cc2ccccc2)C=C[C@@H](C)N1C(=O)OC`, the compound was classed as inactive.

Turning to `C[C@@H]1C=C[C@](Cc2ccccc2)(C(=O)O)N1C(=O)c1ccccc1`, the compound was classed as inactive.

In the case of `CC1(C(=O)O)C=CCN1C(=O)c1ccccc1` (stereo unspecified), the call was inactive.

As to `CC1(C(=O)NCc2ccccn2)C=CCN1C(=O)c1ccccc1` (stereo unspecified), the compound was classed as inactive.

`COC(=O)[C@@]1(Cc2ccc(OC)cc2)[C@@H]2[C@@H](CC(=O)[C@H]2CC(=O)C(=O)N(C)C)CN1C(=O)c1ccccc1`: the compound was called inactive.

Consider `COC(=O)[C@@]1(Cc2ccccc2)[C@H]2c3cc(C(=O)N4CCCC4)n(CCN4CNCC4=O)c3C[C@H]2CN1C(=O)c1ccccc1`, for which the compound was classed as inactive.

As for `COC(=O)[C@@]1(Cc2ccc(F)cc2)[C@H]2c3cc(C(=O)N4CCCC4)n(Cc4ccc(S(C)(=O)=O)cc4)c3C[C@H]2CN1C(=O)c1ccccc1`, the compound was classed as inactive.

In the case of `COC(=O)[C@@]1(Cc2ccccc2)[C@H]2c3cc(C(=O)N4CCCC4)[nH]c3C[C@H]2CN1C(=O)c1ccccc1`, the compound was classed as inactive.

On to `CC(=O)N1[C@H](Cc2ccccc2)C=C[C@]1(C)C(=O)NCc1ccccn1`, for which the result was inactive.

For `COC(=O)N1[C@H](Cc2ccccc2)C=C[C@]1(C)C(=O)O`, the compound was called inactive.

In the case of `CCCC[C@@H]1C[C@H]1C(NC(=O)c1cccnc1)c1ccc(-c2ccccc2)cc1` (stereo partly specified), the result was inactive.

For `COC(=O)CCCCCN1C(=O)NC(c2ccc(-c3ccccc3)cc2)C(C(=O)OCc2ccccc2)=C1C` (stereo unspecified), the result was inactive.

Turning to `COC(=O)c1ccc(C(NC(=O)OCc2ccccc2)/C(=C/[C@@H](C)C(=O)NCc2cc(C)n(C)n2)c2cccnc2)cc1` (stereo partly specified), the outcome was inactive.

Take `CC(=O)N1[C@H](Cc2ccccc2)C=C[C@]1(C)C(=O)O`: the compound was classed as inactive.

On to `COC(=O)N1CC=CC1(C)C(=O)O` (stereo unspecified), for which the compound was classed as inactive.

In the case of `COCCNC(=O)[C@H](C)[C@H]1C[C@]1(C)[C@H](NC(=O)OCc1ccccc1)c1ccccc1`, the result was inactive.

On to `C[C@H](CO)NC(=O)[C@H](C)[C@H]1C[C@]1(C)[C@H](NC(=O)OCc1ccccc1)c1ccccc1`, for which the call was inactive.

For `COC(=O)N1[C@H](C)C=C[C@]1(Cc1ccccc1)C(=O)OC`, the compound was classed as inactive.

As for `COC(=O)[C@@]1(Cc2ccc(F)cc2)[C@H]2c3cc(C(=O)N4CCCC4)n(CCc4c[nH]c5ccc(OC)cc45)c3C[C@H]2CN1C(=O)c1ccccc1`, the outcome was inactive.

Regarding `CC(Cc1ccccc1)C(=O)NCC1CC1` (stereo unspecified), the compound was called inactive.

Consider `CC(=O)N1C2(C=CC1(C)C(=O)NCc1ccc(C)o1)CCCCC2` (stereo unspecified), for which the outcome was inactive.

Turning to `C[C@H](CO)NC(=O)[C@H](C)[C@@H]1C[C@@]1(C)[C@@H](NC(=O)OCc1ccccc1)c1ccccc1`, the result was inactive.

On to `CCC/C=C(\CCC)C(NS(C)(=O)=O)c1ccccc1` (stereo unspecified), for which the compound was classed as inactive.

`CO[C@H]1OC[C@@]2(C)[C@@H]3C4=C(CN2C(=O)OC(C)(C)C)[C@H](C)[C@H](CO)[C@H](CO)[C@H]4CC[C@H]13`: the outcome was inactive.

As to `COC(=O)CNC(=O)[C@@]1(Cc2ccccc2)C=C[C@@H](C)N1C(=O)c1ccccc1`, the outcome was inactive.

For the compound `CCC[C@@H]1C[C@@]1(CCC)[C@@H](NP(=O)(c1ccccc1)c1ccccc1)c1ccc(C(=O)OC)cc1`, the compound was classed as inactive.

For the compound `COC(=O)[C@@]1(Cc2ccccc2)C=C[C@@H](C)N1C(=O)c1ccccc1`, the compound was called inactive.

With `COC(=O)[C@@]1(Cc2ccccc2)C=C[C@@H](C)N1C(C)=O`, the outcome was inactive.

Regarding `COCCNC(=O)C1(CC(C)C)C=CCN1C(C)=O` (stereo unspecified), the call was inactive.

With `C[C@H]1C2=C3C(CC[C@H]4C(OCc5ccc(F)cc5C(F)(F)F)OC[C@](C)([C@@H]34)N(C(=O)OC(C)(C)C)C2)C2COC(=O)OCC21` (stereo partly specified), the outcome was inactive.

As for `CNC(=O)C1(CC(C)C)C=CCN1C(C)=O` (stereo unspecified), the outcome was inactive.

For `CNC(=O)C1(C)C=CCN1C(=O)c1ccccc1` (stereo unspecified), the result was inactive.

Consider `COC(=O)N1CC=CC1(C)C(=O)NCC1CC1` (stereo unspecified), for which the call was inactive.

For the compound `COC(=O)[C@@]1(Cc2ccc(OC)cc2)[C@H]2c3cc(C(=O)N4CCCC4)n(Cc4nc5ccccc5[nH]4)c3C[C@H]2CN1C(=O)c1ccccc1`, the call was inactive.

Regarding `Cc1nc(NCCO)c2nc(-c3ccccc3)n(CCN(C)C)c2n1`, the outcome was inactive.

For the compound `COCCNC(=O)C1(C)C=CCN1C(C)=O` (stereo unspecified), the compound was classed as inactive.

A further assay concerns the target 3',5'-cyclic-AMP phosphodiesterase 4B (Homo sapiens) (UniProt Q07343). Kind of assay: qHTS Assay for Inhibitors of PDE-IV (AID 607; active means well fitted activation curve with a large enough effect in the main read-out, with a control signal flat, not every such curve was filed as active). As to conditions: HEK293 ACTOne CNG channel cells, membrane potential fluorescence; series mostly up to 22.9 µM. The procedure, abridged: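 HEK293 ACTOne cells with CNG channel (1000/well), endogenous PDE4; membrane potential dye, compounds up to 22.9 uM final. Fluorescence Ex 535/Em 590; RO 20-1724 (100 uM final) as reference.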
A general note: qHTS replaces the single test concentration by a dilution series.
Take `COC(=O)[C@@]1(Cc2ccc(OC)cc2)[C@@H]2[C@@H](CC(=O)[C@H]2CC(=O)C(=O)N(C)C)CN1C(=O)c1ccccc1`: the outcome was inactive.

As to `COC(=O)[C@@]1(Cc2ccccc2)[C@H]2c3cc(C(=O)N4CCCC4)n(CCN4CNCC4=O)c3C[C@H]2CN1C(=O)c1ccccc1`, the compound was called inactive.

For the compound `COC(=O)[C@@]1(Cc2ccc(F)cc2)[C@H]2c3cc(C(=O)N4CCCC4)n(Cc4ccc(S(C)(=O)=O)cc4)c3C[C@H]2CN1C(=O)c1ccccc1`, the compound was called inactive.

For `COC(=O)[C@@]1(Cc2ccccc2)[C@H]2c3cc(C(=O)N4CCCC4)[nH]c3C[C@H]2CN1C(=O)c1ccccc1`, the outcome was inactive.

Turning to `COCCNC(=O)[C@H](C)[C@H]1C[C@]1(C)[C@H](NC(=O)OCc1ccccc1)c1ccccc1`, the compound was called inactive.

With `C[C@H](CO)NC(=O)[C@H](C)[C@H]1C[C@]1(C)[C@H](NC(=O)OCc1ccccc1)c1ccccc1`, the compound was called inactive.

As to `COC(=O)[C@@]1(Cc2ccc(F)cc2)[C@H]2c3cc(C(=O)N4CCCC4)n(CCc4c[nH]c5ccc(OC)cc45)c3C[C@H]2CN1C(=O)c1ccccc1`, the compound was called inactive.

`C[C@H](CO)NC(=O)[C@H](C)[C@@H]1C[C@@]1(C)[C@@H](NC(=O)OCc1ccccc1)c1ccccc1`: the call was inactive.

Regarding `CCC/C=C(\CCC)C(NS(C)(=O)=O)c1ccccc1` (stereo unspecified), the result was inactive.

Turning to `CO[C@H]1OC[C@@]2(C)[C@@H]3C4=C(CN2C(=O)OC(C)(C)C)[C@H](C)[C@H](CO)[C@H](CO)[C@H]4CC[C@H]13`, the compound was called inactive.

For `C[C@H]1C2=C3C(CC[C@H]4C(OCc5ccc(F)cc5C(F)(F)F)OC[C@](C)([C@@H]34)N(C(=O)OC(C)(C)C)C2)C2COC(=O)OCC21` (stereo partly specified), the result was inactive.

`COC(=O)[C@@]1(Cc2ccc(OC)cc2)[C@H]2c3cc(C(=O)N4CCCC4)n(Cc4nc5ccccc5[nH]4)c3C[C@H]2CN1C(=O)c1ccccc1`: the outcome was inactive.
